Experimental data published in PubChem BioAssay (NCI).
Compounds without any hit were thinned out: in the full panel of roughly 83,000, 20% have a hit.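 48-hour exposure, single concentration, 96-well plates; percent growth endpoint where 0 means no net growth. Active: below 10.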 The source made the active and inactive calls.

test system: ACHN renal; experiment: NCI-60 one-dose screen, 48 h (100 = growth as untreated, 0 = no growth, -100 = all killed); settings: 10 µM unless noted
Protocol: Growth inhibition of the ACHN human tumor cell line is measured as a screen for anti-cancer activity. Cells are grown in 96 well plates and exposed to the test compound for 48 hours. Compounds are tested at a single concentration, which is 10^-5 M for most compounds. The reported endpoint is percent growth (GI% or GIPRCNT), where numbers from 0 - 100% represent growth inhibition, and numbers from -100% - 0 represent cell death. For example, a value of 40 represents 60% growth inhibition. A value of 0 means no net growth occurred over the course of the experiment. A value of -40 indicates 40% of cells at the beginning of the experiment died by the end of the experiment. A value of -100 means all cells are dead at the end of the experiment.
NCI-60 Human Tumor Cell Lines Screen was performed using the standard one-dose NCI protocol, which is described in more detail at https://dtp.cancer.gov/discovery_development/nci-60/default.htm.
Compounds with GIPRCNT values below 10 were considered active. Activity score was based on GIPRCNT using the following formula: […]
Score is 0 for GIPRCNT values of 100 or above, 50 for GIPRCNT values of 0, and 100 for GIPRCNT values of -100.

SMILES	growth
COc1cc(/C(C)=C(\c2ccc(Cl)cc2)c2ccc(OCCN(C)C)cc2)ccc1F	87.4% (inactive)
O=C(Nc1ccc(Cl)cc1)c1cc(NCc2cc(O)ccc2O)ccc1O	89.6% (inactive)
N#Cc1c(-c2cccc([N+](=O)[O-])c2)nc(SCC(=O)c2ccc(Cl)cc2)[nH]c1=O	103% (inactive)
CCCCN1C=CCN(CCCC)C1	98.1% (inactive)
CCCCCOc1ccc(/C=N/Nc2cc(C)nc3ccc(Cl)cc23)cc1	-73.5% (active)
COc1cc(C2=C(c3cn(C)c4ccccc34)COC2=O)cc(OC)c1OC	28% (inactive)
CCNc1nc2ccc(Nc3ccnc4cc(Cl)ccc34)cc2[nH]1	103% (inactive)
CC(C)=CCC[C@](C)(O)[C@H]1CC[C@]2(C)[C@@H]1CC[C@@H]1[C@@]3(C)C/C(=C/c4ccccc4)C(=O)C(C)(C)[C@@H]3CC[C@]12C	96.3% (inactive)
Cc1ccc(-n2c3c(c(-c4ccccc4)c2-c2ccccc2)C2=NCCN2C=N3)cc1	96.4% (inactive)
COc1ccc(/C=C2\COc3ccc(-c4ccccc4)cc3C2=O)c(OC)c1	93% (inactive)
CNC(=O)c1cccc(Cn2nc(C)c(NC(=O)c3ccc(COc4ccc(C(F)(F)F)cc4C)cc3)c2C)n1	54.9% (inactive)
COc1ccc(C(=O)c2cc(OC)c(OC)c(OC)c2)cc1O	25.6% (inactive)
Cc1ccc(-c2[nH][nH]c(=O)c2-c2nc3ccccc3s2)cc1	97.3% (inactive)
Cc1ccc(C(=O)/C(=C/c2ccc([N+](=O)[O-])cc2)SCc2ccc(Cl)cc2)cc1	91.1% (inactive)
O=C(N/N=C/c1ccc(Oc2ccccc2)cc1)c1cnn2c1NC(c1ccccc1)C2 (stereo not given)	35.2% (inactive)
Nc1c(S(=O)(=O)O)cc2c3c(cccc13)C(=O)OC2=O	95.2% (inactive)
O=S(=O)(NCCNc1nccc(-c2c(-c3cccc(F)c3)nc3sccn23)n1)c1ccccc1	26% (inactive)
Cc1cnc(C(=O)Nc2nc3ccc(S(=O)(=O)Nc4ccc(C5(C(F)(F)F)CC5)cc4)cc3[nH]2)cn1	48.2% (inactive)
O=C(/C=C/c1ccc(F)cc1)c1ccc(NC(=O)N2CCN(c3cc4c(cc3F)c(=O)c(C(=O)O)cn4C3CC3)CC2)cc1	106% (inactive)
CNC(=O)c1cccc(Cn2nc(C)c(NC(=O)c3ccc(COc4ccc(C(F)(F)F)cc4C)cc3)c2C)c1	47.2% (inactive)

SMILES	growth
CCCCC/C=C/C(C)=C/C1CC(C)C/C=C/CCC(O)C(OC(N)=O)CCC(C)CC(O)C(C)C(=O)O1 (stereo not given)	73.1% (inactive)
CNC(=O)c1cncc(Cn2nc(C)c(NC(=O)c3ccc(COc4ccc(C(F)(F)F)cc4C)cc3)c2C)c1	62% (inactive)
c1ccc2c(-c3c[nH]c4ccccc34)c3c(cc2c1)[nH]c1ccccc13	62.1% (inactive)
COc1cc(/C=N/NC(=O)c2cnn3c2NC(c2ccccc2)C3)ccc1Oc1ccccc1 (stereo not given)	27.6% (inactive)
COC(=O)/C=C1\S/C(=N\NC(=O)c2cc3ccc2/C=C\c2ccc(cc2)/C=C\3)N(Cc2ccccc2)C1=O	46.1% (inactive)
N#C/C(=C\c1ccc(C(F)(F)F)cc1)c1cc2ccccc2[nH]1	104% (inactive)
CN(CCN(C)c1ccc(C(=N)N)cc1)c1ccc(C(=N)N)cc1	105% (inactive)
Cn1c(-c2c(N)n(CCCN3CCOCC3)c3nc(C#N)c(C#N)nc23)nc2ccccc21	-79.1% (active)
O=C(O)c1ccc(NCc2cn(-c3ccc(C(F)(F)F)cc3)nc2-c2ccc(C(=O)O)cc2)cc1	109% (inactive)
COC(=O)c1ccc2c(c1)[n+](=O)c(C(C)=O)c(C(F)(F)F)n2[O-]	-99.3% (active)
COc1cc2c(c(OC)c1OC)-c1ccc(NNC(=S)N(Cc3cccc(C[N+](Cc4cccc(CNC56CC7CC(CC(C7)C5)C6)c4)(Cc4cccc(CNC56CC7CC(CC(C7)C5)C6)c4)Cc4cccc(CN(C(=S)NNc5ccc6c(cc5=O)[C@@H](NC(C)=O)CCc5cc(OC)c(OC)c(OC)c5-6)C56CC7CC(CC(C7)C5)C6)c4)c3)C34CC5CC(CC(C5)C3)C4)c(=O)cc1[C@@H](NC(C)=O)CC2 (stereo not given in full)	44.4% (inactive)
O=C(NCCNc1nccc(-c2c(-c3cccc(F)c3)nc3sccn23)n1)c1ccc(Cl)cc1	34.2% (inactive)
CCNC(=O)Oc1ccc(/C(=C(\C)c2ccccc2)c2ccc(OCCN3CCCCC3)cc2)cc1	84.2% (inactive)
O=C(NO)c1ccc(-n2nc(-c3ccccc3)c3ccccc32)cc1	26.9% (inactive)
O=C(Cn1c(C(=O)c2ccccc2)nc2ccccc21)c1ccc(F)cc1	95.8% (inactive)
COc1ccccc1NS(=O)(=O)c1cccc(C(=O)Nc2ccc(Br)cc2)c1	46.2% (inactive)
COc1cccc(-c2nc3occn3c2-c2ccnc(NCCNS(=O)(=O)c3cccc4ccccc34)n2)c1	99.6% (inactive)
COc1ccc(C(=O)C2C(C#N)C(C#N)C3c4ccccc4C=CN23)cc1 (stereo not given)	91.3% (inactive)
O=C1c2ccc3c4c(ccc(c24)C(=O)N1CCCNCc1ccccc1F)C(=O)N(CCCNCc1ccccc1F)C3=O	-47.1% (active)
C#Cc1cccc(NC(=O)c2cccc(NC(=O)CCl)c2)c1	-96.8% [8.25 µM] (active)
